# TDP1 cell CPT = qHTS for Inhibitors of human tyrosyl-DNA phosphodiesterase 1 (TDP1): qHTS in cells in presence of CPT; chicken DT40 Tdp1-/-;hTDP1 cells + 20 nM CPT, ATP luminescence, 48 h; hit rate 12% among 420,000; Potency, µM (highest dose often 46.2 µM), for the others: at the highest dose activity change, negative = growth inhibition, most hits filed as inhibitors; further: on the % scale 0 is the no-effect control and ±100 the full control effect; nearly all actives have a fitted effect of over 55% in size
#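 Cell growth measured by CellTiter-Glo luminescence after a minimum 48 h, 37 C compound exposure with 20 nM CPT in Tdp1-knockout DT40 cells stably expressing hTDP1, seeded 400/well; qHTS titration format.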
# ATXN viability = Viability Counterscreen for Primary qHTS for Inhibitors of ATXN expression. AID 651635, 2014. S2 cells (HEK-293 line with an ATXN2-luciferase reporter) viability, CellTiter-Fluor protease fluorescence, 24 h. Potency, µM (highest dose often 56.7 µM), most hits filed as cytotoxic. hit rate 0.49% among 400,000; further: nearly all actives have a fitted effect of over 40% in size
# DT40 TDP1 no CPT = qHTS for Inhibitors of human tyrosyl-DNA phosphodiesterase 1 (TDP1): qHTS in cells in absence of CPT; DT40 Tdp1-/- hTDP1 cells, no CPT, ATP luminescence, 48 h; hit rate 15% among 420,000; Potency, µM (titrated, usually from 46.2 µM), without a hit: at the top dose activity change, negative = growth inhibition, actives largely listed as inhibitors; further: on the % scale 0 is the no-effect control and ±100 the full control effect; nearly all actives have a fitted effect of over 55% in size
#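 Luminescent ATP content (CellTiter-Glo) served as the growth readout. Knockout chicken DT40 cells expressing human TDP1 were exposed to compounds without camptothecin for a minimum 48 hr at 37 °C.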
# ATXN2 expr inh = Primary qHTS for Inhibitors of ATXN expression; HEK-293 ATXN2-luciferase reporter, luminescence, 24 h; Potency, µM (highest dose often 57 µM), for the others: top-dose activity change, negative = inhibition, hits mostly inhibitors; hit rate 0.72% among 360,000; AID 1745845, 2022; further: on the % scale 0 is the no-effect control and ±100 the full control effect; nearly all actives have a fitted effect of over 55% in size
#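 ATXN2-luciferase reporter cells (luciferase flanked by upstream and downstream ATXN2 gene portions) were treated 24 h at 37 °C with compounds at up to 57 uM. SteadyGlo luminescence gave expression; GF-AFC fluorescence gave viability.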
# HepG2 tox = qHTS for Inhibitors of TGF-b: Cytotox Counterscreen | HepG2 CAGA-GFP viability, ATP luminescence, 18 h | Potency, µM (doses to about 46.1 µM), for the others: top-dose activity change, negative = cytotoxicity, usual class: cytotoxic | hit rate 0.76% among 410,000 | AID 588856, 2011
#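 CellTiter-Glo luminescence gave cytotoxicity after 18 hours at 37 degrees C. The cells were HepG2 CAGA-GFP in 1% FBS DMEM, stimulated with 500 pg/mL TGF-beta after compound addition. %Activity was normalised to no-cell wells (complete cell-killing) and DMSO (no toxicity), and curves were fitted and classified.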
# TGFb SMAD3 inh = qHTS for Inhibitors of TGF-b; AID 588855, 2011; HepG2 CAGA-GFP TGF-b/SMAD3 reporter, GFP fluorescence, 18 h; TGF-beta stimulated, 500 pg/mL final; Potency, µM (top dose mostly 46.1 µM), for the others: top-dose activity, negative = inhibition, hits mostly inhibitors; hit rate 1.2% among 410,000; further: on the % scale 0 is the no-effect control and ±100 the full control effect; nearly all actives have a fitted effect of over 65% in size
#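 GFP signal (ex488/em500-530) from TGF-beta-stimulated HEPG2 CAGA-GFP cells, 500 pg/mL final, 18 h at 37 degrees C in DMEM plus 1% FBS, normalized to unstimulated and DMSO-stimulated controls.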
# The depositor's hits bear a star; i = inactive; ? = inconclusive; . = no result shown; [ ] = dose if it differs, or a comment. Shown are actives, neighbours in structure and some others; about 17% of the full set was active somewhere. The call rests on the fitted dose curve; in most records, active means well fitted curve in the direction sought with a large enough effect; inconclusive means small, poorly fitted or top-dose-only effect, or another doubt; inactive means no such curve, though single readings can be large; an effect the other way counts as inactive or inconclusive. Potency means the concentration at half of the fitted maximal effect.
SMILES,TDP1 cell CPT,ATXN viability,DT40 TDP1 no CPT,ATXN2 expr inh,HepG2 tox,TGFb SMAD3 inh
COc1ccc(C=CC(=O)c2cc(O)ccc2O)cc1,?,i,?,30%,-4%,-3%
CCCCN(CCCC)CCNC(=O)Cn1nc(CC)n2c(cc3sc(C)cc32)c1=O,15µM*,.,16µM*,.,-10%,0%
Cc1ccc(S(=O)(=O)N2CCC[C@H]2C(=O)NC2CCCCC2)cc1,?,i,?,-9%,-5%,6%
CCOC(=O)c1oc2ccc(S(=O)(=O)Nc3ccc4c(c3)n(C)c(=O)n4C)cc2c1C,?,i,21µM*,30%,-18%,-9%
Cc1cccc(NC(=O)NCC(c2ccco2)N2CCCCC2)c1 (centres undefined),-12%,i,-13%,4%[11.3 µM],-18%,2%
COc1ccc(/C=N/NC(=O)c2cc3c(OC)ccc(OC)c3[nH]2)cc1O,0.37µM*,i,0.21µM*,0%,-58%,?
CCN1C(=O)[C@@H]2[C@@H](c3ccc(-c4ccc(F)cc4)cc3)N3CCC[C@@]3(C(=O)OC)[C@@H]2C1=O,?,i,?,-25%,-20%,-18%
Cc1nc(-c2ccc(S(=O)(=O)Nc3ccc(OC(F)(F)F)cc3)cc2)co1,?,i,?,-23%,-73%,?
CCc1noc(C)c1C(=O)Oc1ccc(N(C)S(=O)(=O)c2ccc(C)cc2)cc1,18µM*,i,2.6µM*,?,-19%,?
N#C/C(C(=O)N1CCCCC1)=C1\Nc2ccccc2S1,3%,i,?,70%,-3%,-20%
Cc1ccc(-c2nc3c(cnn3-c3ccccc3)c(=O)n2-c2cccc(Cl)c2)cc1,23µM*,i,13µM*,-1%,1%,?
O=c1ccc2cc(S(=O)(=O)NCc3ccccc3)ccc2[nH]1,-2%,i,-14%,-8%,-20%,-6%
COc1cccc(CNC(=O)Cn2c(=O)n3nc(-c4cccc(F)c4)nc3c3ccccc32)c1,-6%,i,-13%,2%,14%,3%
COc1ccc(C(C)C)cc1S(=O)(=O)NCCc1c(C)[nH]c2c(Cl)cccc12,29µM*,?,?,?,-66%,?
Cc1cccc(NC(=S)N=Nc2c(O)n(CN3CCOCC3)c3ccccc23)c1C,5.8µM*,.,5.8µM*,.,-53%,2.2µM*
Cc1ccc(C(C)C)c(OCC(=O)c2c(O)c3ccccc3oc2=O)c1,?,i,23µM*,-4%,-16%,-29%
Cc1cccc2nc(CSc3nc4cc([N+](=O)[O-])ccc4s3)cn12,?,i,?,0%,-4%,8%
COc1ccc(C(CNC(=O)c2oc3cc(C)c(C)cc3c2C)N2CCCCC2)cc1 (centres undefined),13µM*,i,9.2µM*,1%,-1%,-2%
Cc1ccc(-c2cc(-c3ccccc3)c(C#N)c(N)n2)o1,23µM*,i,15µM*,4%,-48%,40%
Cc1ccc(CCNC(=O)Cc2ccc(NC3=NC4CS(=O)(=O)CC4S3)cc2)cc1 (centres undefined),-14%,i,7%,-7%,-16%,-3%
Cc1ccnc(NC(=O)C2CCN(S(=O)(=O)c3cccc4nsnc34)CC2)c1,-6%,i,-7%,-2%,-4%,19%
CC(=O)c1ccc(C2CC(OCCF)=CC(=O)O2)cc1 (centres undefined),1%,.,-9%,.,.,.
COCCCNC(=O)c1ccc(-n2c(-c3ccccc3)cc3c2CCCC3)cc1,?,.,21µM*,.,-31%,?
